Screening data: PubChem BioAssay, National Center for Advancing Translational Sciences (NCATS)
Shown are actives, neighbours in structure and some others; about 11% of the full set was active somewhere.
IMPase Li inh: membrane-permeable IMPase blocker, potentiated with lithium; AID 1457; 210,000 compounds, 0.35% hits; CHO-M1 cells, IP1 TR-FRET (IP-One), carbachol + lithium; Potency, µM (doses to about 59.4 µM), inactives show top-dose activity, negative = IMPase inhibition, actives largely listed as inhibitors; active = well fitted curve in the direction sought with a large enough effect; inconclusive = small, poorly fitted or top-dose-only effect, or another doubt; inactive = no such curve, though single readings can be large; an effect the other way counts as inactive or inconclusive;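 note: IP1 builds up when IMPase is blocked and the TR-FRET signal falls; potency is the fitted concentration of half-maximal effect; plate controls were basal vehicle for no effect and high inhibitor control for full effect; nearly all actives have a fitted effect of over 50% in size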
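CHO cells stably expressing M1 receptor (2000/well, cultured 16–30 h) treated 30 min at 37C with compound plus low lithium. Cytosolic IP1 by TR-FRET (665/620 ratio and 620 channel) after 10 min lysis; AC50 by Hill fit.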
PNC assembly inh: perinucleolar compartment assembly inhibition; activity change (PNC), negative = inhibition, % at 10 µM; 140,000 compounds, 3.1% hits; PC3M PTB-GFP, PNC prevalence imaging, 16 h; stronger effect = lower value;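 active = readout at or below -70, meaning at least 70% loss of cells showing the perinucleolar compartment, a nuclear body marking cancer cells; inconclusive = readout between -30 and a set limit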;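 note: plate controls were DMSO wells for no effect and camptothecin positive control wells for full effect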
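Read-out is percentage of cells bearing a perinucleolar compartment, from automated 20x imaging of fixed, Hoechst-stained PC3M PTB-GFP cells. Cells were seeded 4 h, then exposed 16 h to compound (23 nl of library stock) in duplicate plates.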
IMPase inh: IMPase inhibition in cells; P97697; CHO-M1 cells, IP1 accumulation, HTRF TR-FRET ratio; inhibition (IP1 accumulation), % at 46.1 µM; 120,000 tested, under 10 active; AID 901; active = well fitted curve in the direction sought with a large enough effect in the signal ratio, not every such curve was filed as active; inconclusive = small, poorly fitted or top-dose-only effect, or a change in a side signal; inactive = no such curve, though single readings can be large or run the other way; the % refers to the signal ratio;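 note: cells stimulated with carbachol in lithium chloride buffer; plate controls were DMSO basal wells for no effect and reference inhibitor wells for full effect; higher means more IMPase inhibition seen as more IP1 and lower FRET ratio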
Target sequence (P97697 whole entry, looked up): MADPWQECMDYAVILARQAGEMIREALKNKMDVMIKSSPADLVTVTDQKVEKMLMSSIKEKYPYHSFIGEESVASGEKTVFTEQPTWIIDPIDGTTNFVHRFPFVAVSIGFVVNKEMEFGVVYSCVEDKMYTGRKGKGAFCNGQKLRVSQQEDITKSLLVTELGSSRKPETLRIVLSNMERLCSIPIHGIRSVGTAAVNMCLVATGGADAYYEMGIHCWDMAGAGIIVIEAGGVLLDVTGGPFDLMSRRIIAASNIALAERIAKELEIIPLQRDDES
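Seeded CHO-M1 cells were dosed with compound at up to 46 uM, stimulated with carbachol for 30 min, then lysed in IP-One detection reagents. Higher IP1 lowers the TR-FRET signal.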
12-hLO inh: inhibitors of human 12-lipoxygenase (ALOX12); P18054; purified 12-hLO, xylenol orange hydroperoxide absorbance; Potency, µM (doses to about 57.1 µM), for inactives: at the top dose activity change, negative = inhibition, hits mostly inhibitors; 150,000 compounds, 0.12% hits; active = well fitted curve in the direction sought with a large enough effect; inconclusive = small, poorly fitted or top-dose-only effect, or another doubt; inactive = no such curve, though single readings can be large; an effect the other way counts as inactive or inconclusive; note: potency is the fitted concentration of half-maximal effect; nearly all actives have a fitted effect of over 55% in size
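Purified human 12hLO (150 nM), preincubated 15 min with compound, then 40 uM arachidonic acid for 30 min, room temperature, Hepes pH 7.0 with 0.01% Triton X-100. Hydroperoxide detected by ferrous iron/xylenol orange; 573/405 nm absorbance ratio gives reaction progress.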
ALDH1A1 inh: inhibitors of human aldehyde dehydrogenase 1A1. P00352. Purified ALDH1A1, NADH fluorescence, propionaldehyde substrate. Potency, µM (top dose mostly 75.3 µM), for inactives: at the highest dose activity, negative = inhibition, most hits filed as inhibitors. 220,000 compounds, 7.3% hits;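 note: potency is the fitted concentration of half-maximal effect; plate controls were no enzyme wells and a reference inhibitor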
HPGD inh: inhibitors of human 15-hydroxyprostaglandin dehydrogenase (HPGD) | purified HPGD, NADH fluorescence kinetic, PGE2 substrate | Potency, µM, for inactives: at the highest dose activity change, negative = inhibition, actives largely listed as inhibitors | AID 894 | P15428 | 150,000 compounds, 4.3% hits; note: potency is the fitted concentration of half-maximal effect
Target sequence (P15428 whole entry, looked up): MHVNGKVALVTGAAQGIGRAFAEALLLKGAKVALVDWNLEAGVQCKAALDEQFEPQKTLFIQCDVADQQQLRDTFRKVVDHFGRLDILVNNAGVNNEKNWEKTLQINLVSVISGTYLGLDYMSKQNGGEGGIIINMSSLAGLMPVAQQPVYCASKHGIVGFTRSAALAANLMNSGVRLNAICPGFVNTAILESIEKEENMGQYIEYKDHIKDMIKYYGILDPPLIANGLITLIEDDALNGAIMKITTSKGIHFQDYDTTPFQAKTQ
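20 nM HPGD preincubated 15 min at room temperature with compound in 50 mM Tris-HCl pH 8, 0.01% Tween 20. Started with 1 mM NAD+ and 30 uM prostaglandin E2; NADH fluorescence (360/450 nm) read 5 times over 30-s intervals, last minus first.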
Active calls of the source: *; ? = inconclusive; nt = no result shown; [ ] = another dose, or the depositor's remark. Unless noted, calls come from the whole dose curve; as a rule, active = well fitted inhibition curve with a large enough effect (not every such curve was filed as active); inconclusive = small, poorly fitted or top-dose-only effect, or another doubt; inactive = no such curve, though single readings can be large or run the other way. Unless noted, % is set by controls: 0 for no effect and ±100 for the full control effect.

SMILES	IMPase Li inh	PNC assembly inh	IMPase inh	12-hLO inh	ALDH1A1 inh	HPGD inh
CCc1ccccc1NC(=O)c1nc2nc(C)cc(C(F)F)n2n1	nt	nt	10	nt	nt	nt
COc1cccc(NC(=O)CSc2nnc(Cc3cccs3)n2-c2ccc(C)cc2)c1	50%[38.3 µM]	-2	4	-22%	3µM*	-15%
C=CC[C@H](N)C(=O)O	-6%	nt	-1	-1%	1%	-8%
Cn1c(SCC(=O)c2cc3ccccc3o2)nnc1-c1ccccc1	6%[38.3 µM]	-11	-9	-15%	28µM*	?
Cc1occc1C(=O)NN1C(=O)C2C3CCC(O3)C2C1=O (centres undefined)	-5%	-102*	nt	-2%	3%	-5%
c1cc(Nc2ncnc3sccc23)cc(-c2nnc3n2CCCCC3)c1	10%[38.3 µM]	10	5	-1%	-7%	22µM*
O=c1[nH]c(NCCO)nc2c1C1(CCCC1)Cc1ccccc1-2	-3%[38.3 µM]	93	-11	2%	?	?
Cc1cccc(CNc2ccnc(-c3ccccc3C(F)(F)F)n2)c1	20%	nt	nt	nt	7%	nt
FC(F)(F)c1ccccc1-c1ccc2ncnc(NC3CC3)c2c1	11%	nt	nt	nt	-5%	nt
O=C(O)CCC(=O)NCCc1cccc(Cl)c1	0%	nt	nt	nt	?	nt
COc1ccc(-n2nc(C(=O)NCC(=O)NCC3COc4ccccc4O3)c3ccccc3c2=O)cc1 (centres undefined)	0%	nt	nt	nt	-2%	nt
COc1ccccc1C(=O)NC(=S)Nc1ccc(N2CCCC2)cc1	2%	-16	0	-1%	-2%	-8%
COc1ccc(C(C)=O)cc1CSc1ncccn1	4%	nt	nt	nt	-8%	nt
Cc1cc(C(=O)CSc2ncccn2)c(C)n1Cc1ccco1	6%	nt	nt	nt	?	nt
Cc1cc(S(=O)(=O)N(Cc2ccccc2)Cc2ccc(N(C)C)cc2)ccc1-n1cnnn1	15%	-119*	20	3%	?	-4%
CCC(=O)Nc1sc2c(c1C#N)CCC2	-16%	nt	nt	nt	-6%	nt
Cc1ccc(-n2c(SCC(=O)Nc3ccc4c(c3)OCO4)nnc2-c2cccs2)cc1	5%[38.3 µM]	15	-5	-5%	-3%	-30%
O=C(O)Cc1ccc(C(=O)c2cccs2)s1	-9%[38.3 µM]	6	-4	-10%	10µM*	13µM*
O=[N+]([O-])c1ccccc1-c1cc(-c2cc(Cl)ccc2O)n[nH]1	6%	51	nt	-22%	0%	11µM*
Cc1cccc2c(N)c3c(nc12)CCCC3 (tested in a mixture with another compound)	21%	nt	nt	nt	3%	nt
N#CC1=C(SCC(=O)c2cc3ccccc3oc2=O)NC(=O)C(C#N)C12CCCC2 (centres undefined)	9%	-23	0	-15%	1.1µM*	?
COCCNc1nc(-c2ccoc2)nc2ccccc12	19%	nt	nt	nt	-12%	nt
Cc1ccc(Nc2nc(C)c(NC(=O)c3ccc(C)cc3)c(Nc3ccc(C)cc3)n2)cc1	nt	nt	3	nt	nt	nt
Cc1ccc(NCC(=O)N/N=C/c2c[nH]c3ccccc23)cc1	7%	nt	nt	nt	-3%	nt
N#C/C(=C\c1ccc(C#N)cc1)C(=O)N1CCCC1	6%	nt	nt	nt	7.9µM*	nt
SMILES	IMPase Li inh	PNC assembly inh	IMPase inh	12-hLO inh	ALDH1A1 inh	HPGD inh
N#CNC(=Nc1cccc(F)c1)SCc1ccccc1	7%	-103*	nt	3%	-1%	-1%
Cc1ccc(N(C(=O)c2cc3ccccc3oc2=O)C2C=CS(=O)(=O)C2)cc1 (centres undefined)	nt	-10	3	1%	?	nt
COc1ccc(C(CNC(=O)c2ccc(S(=O)(=O)N3CCOCC3)cc2)N2CCCCC2)cc1 (centres undefined)	14%[38.3 µM]	9	11	-2%	?	-3%
CSCCC(NC(=O)c1ccc(Cl)cc1)C(=O)OCC(=O)c1ccc[nH]1 (centres undefined)	9%	-119*	8	-7%	-6%	-8%
C#C[C@@]1(O)CCC2C3CCC4=CC(=O)CCC4C3CC[C@@]21CC (some centres undefined)	12%	nt	nt	-1%	-2%	-9%
COCC(C)n1c(SCC(=O)N2CCCCC2)nc2ccccc2c1=O (centres undefined)	13%[38.3 µM]	14	8	-1%	?	-13%
O=C(NC(N1CCCCCC1)C(Cl)(Cl)Cl)c1ccccc1Cl (centres undefined)	0%	13	nt	2%	11µM*	-17%
COc1ccc(C(=O)/C=C/c2ccc(N3CCCCC3)c([N+](=O)[O-])c2)c(OC)c1	-3%	-27	9	0%	20µM*	-24%
Cc1nnc2sc(SCc3ccc(Br)cc3)nn2c1=O	-2%	nt	nt	nt	1%	nt
COCc1cc(=O)[nH]c(/N=C(\N)Nc2cccc(Cl)c2)n1	5%	nt	nt	nt	4%	nt
CCCCC(NS(=O)(=O)c1ccc(OC)cc1)C(=O)O (centres undefined)	-26%[38.3 µM]	-100*	0	-5%	?	-8%
O=C(NC(O)C(=O)c1ccccc1)c1cccs1 (centres undefined)	-3%[38.3 µM]	-3	-3	-3%	?	-8%
Cc1ccc(-n2c(O)c(C=Nc3ccccc3-c3n[nH]c(=S)[nH]c3=O)c3ccccc3c2=O)c(C)c1	1%	nt	nt	nt	18µM*	nt
CCC(C)C(NC)C(=O)O (centres undefined)	-8%	nt	nt	1%	4%	3%
CCN(CC)C(=O)CSc1nc2cc3c(cc2c(=O)n1Cc1ccco1)OCO3	1%	nt	nt	nt	0.89µM*	nt
Cc1ccc(C)c(C(C)NC(=O)c2ccc(Br)o2)c1 (centres undefined)	-5%	nt	nt	nt	4µM*	nt
COC(=O)c1ccccc1NC(=O)c1c(NC(=O)c2ccco2)sc2c1CCC(C(C)(C)C)C2 (centres undefined)	nt	nt	15	nt	nt	nt
Cc1ccc(S(=O)(=O)Nc2ccc(Cl)cc2C(=O)c2ccc(F)cc2)cc1	20%	19	6	-13%	-11%	-10%
O=c1c(Br)c(Br)cnn1-c1ccccc1	?	nt	nt	nt	7.1µM*	nt
O=C(CN1CCN(c2ncc(C(F)(F)F)cc2Cl)CC1)N1CCN(c2ncc(C(F)(F)F)cc2Cl)CC1	13%[38.3 µM]	42	9	-3%	4µM*	-26%
